Screening results as filed in PubChem.
VHR inh abs: blocks human VHR1 dual specificity phosphatase; 290,000 compounds, 0.52% hits; inhibition, % at 13.3 µM; recombinant VHR phosphatase, pNPP absorbance; in the data active means inhibition above about 50%
PrPC surface inh: cell surface PrPC inhibition, primary TR-FRET screen. P04156. TR-FRET read-out. inhibition, % at 13.8 µM. 370,000 compounds, 0.43% hits. AID 720596; in the data active means inhibition above about 24%; further: 0% = median of the test wells and 100% = reference compound wells
TcdB inh: blocks C. difficile toxin B glycohydrolase activity; P18177; TcdB glycohydrolase enzymatic assay, plate reader; inhibition, % at 9.99 µM; 350,000 compounds, 0.24% hits; AID 652162; in the data active means inhibition above about 10%
* = called active by the depositor; x = no result shown. A selection: hits, their analogues and other compounds. The true share with any hit is near 0.82%.

SMILES	VHR inh abs	PrPC surface inh	TcdB inh
COc1cc2c(cc1OC)CN(C(=O)[C@@H]1[C@H]3C(=O)O[C@H](c4ccccc4)[C@H](c4ccccc4)N3[C@H](c3ccc(OCCO)cc3)[C@@]13C(=O)Nc1ccc(C#CC4(O)CCCCCC4)cc13)CC2	x	x	0
Cc1cccn2c(=O)c(/C=C(\C#N)C(=O)NCc3ccco3)c(N3CCCCCC3)nc12	10	-11	2
CO[C@H]1CN(C)C(=O)c2ccc(NC(=O)Nc3cccc(F)c3)cc2OC[C@@H](C)N(C(C)=O)C[C@H]1C	x	x	0
CNC[C@@H]1Oc2ccc(NC(=O)Nc3cccc4ccccc34)cc2C(=O)N([C@H](C)CO)C[C@@H]1C	x	x	-6
CCN(CC)CCN(Cc1cc2cc3c(cc2[nH]c1=O)OCO3)C(=S)NCCCN(C)C	52*	-3	0
COc1ccc(S(=O)(=O)N(C)C[C@H]2Oc3c(NC(=O)Nc4ccc(C(F)(F)F)cc4)cccc3C(=O)N([C@@H](C)CO)C[C@@H]2C)cc1	x	x	0
O=C(NCCCN1CCCC1=O)c1c(O)nc2ccccn2c1=O	52*	-4	0
CCOc1ccccc1NC(=O)CNC(=O)N1CC(=O)Nc2ccccc21	51*	-6	1
CCc1ccc(N(CC(=O)NCc2ccc3c(c2)OCO3)C(=O)c2csnn2)cc1	53*	6	-10
COc1ccccc1N1CCN(C(=O)CNC(=O)c2cn(-c3ccccc3OC)c(=O)c3ccccc23)CC1	19	-1	2
Cc1ccc(-c2ccc3c(c2)O[C@H](CN(C)S(C)(=O)=O)[C@@H](C)CN([C@@H](C)CO)S3(=O)=O)cc1	x	x	0
CC(C)(C)Sc1ccc(/C=N/O)cc1[N+](=O)[O-]	17	2	8
C[C@@H]1CCCCO[C@@H](CN(C)CC2CCCCC2)[C@@H](C)CN([C@@H](C)CO)C(=O)c2cc(NS(=O)(=O)c3cn(C)cn3)ccc2O1	x	x	1
COCC(=O)N1CC[C@@H]2[C@H]1c1cc(-c3ccc(OC)cc3)ccc1N(C)[C@H]2CO	x	x	17*
CCOC(=O)CSc1nnc(CSc2nc3sc4c(c3c(=O)[nH]2)CCC4)n1-c1ccccc1	20	-7	x
CCc1cc2c(=O)c(-c3ccc4c(c3)OCCO4)coc2c(CN2CCCCC2C)c1O (configuration not stated)	26	12	1
CCCCN(CC)CCNC(=O)c1ccc2c(Cl)c3c(nc2c1)CCC3	57*	-7	-6
CCOc1cccc(CN2CCC(CCC(=O)NC3CC3)CC2)c1O	51*	-13	-3
CCCN(C)C[C@H]1Oc2cc(-c3cccnc3)ccc2S(=O)(=O)N([C@@H](C)CO)C[C@H]1C	x	x	0
Cc1ccc2[nH]c3c(N4CCc5ccccc5C4)ncnc3c2c1	32	14	x
Cc1ccc2sc(-c3ccc(NC(=O)CCN4C(=O)c5ccccc5C4=O)cc3)nc2c1	54*	10	1
O=C(NCC[C@H]1CC[C@H](NC(=O)C2CCCCC2)[C@H](CO)O1)c1ccc(F)cc1	x	x	-1
CCc1nnc(NC(=O)CCC(=O)N2CCN(Cc3ccc(C)cc3C)CC2)s1	56*	5	1
O=C(NCC[C@@H]1CC[C@@H](NS(=O)(=O)c2ccc(Cl)cc2)[C@H](CO)O1)Nc1ccc(F)cc1	x	x	1
Cc1ccc(S(=O)(=O)N(C)C[C@@H]2Oc3c(NC(=O)c4nc5ccccc5s4)cccc3C(=O)N([C@@H](C)CO)C[C@H]2C)cc1	x	x	0
SMILES	VHR inh abs	PrPC surface inh	TcdB inh
CCOC(=O)c1ccc2ncc(-c3ccccc3)nc2c1	16	-3	25*
CCC1=NNc2cccc3c(OC)ccc1c23	54*	x	x
O=C(c1cccnc1)N1CCc2ccccc2C1	51*	3	x
Cc1ccc(S(=O)(=O)N(C)C[C@@H]2Oc3ccc(NS(C)(=O)=O)cc3CC(=O)N([C@H](C)CO)C[C@H]2C)cc1	x	x	-2
CNC[C@@H]1Oc2c(NS(=O)(=O)c3ccc(OC)cc3)cccc2C(=O)N([C@H](C)CO)C[C@@H]1C	x	x	2
Cc1cc(=O)n(Cc2ccco2)c(=S)[nH]1	x	3	1
CCOc1cccc(C2c3c(oc4cc(C)c(C)cc4c3=O)C(=O)N2CCCN(C)C)c1 (configuration not stated)	50*	x	x
COc1ccc(CNC(=O)C[C@@H]2CC[C@@H](NC(=O)Nc3ccc4c(c3)OCO4)[C@H](CO)O2)cc1	x	x	-8
Cc1cc(=O)n2c3c(c4c(cc13)c(CN(C)C)cc(=O)n4C)OC2	x	40*	-3
S=c1[nH]nc(-c2ccccn2)n1/N=C/c1ccc(Cl)cc1	3	2	15*
COCC(=O)Nc1cc(C)cn(Cc2c(F)cccc2Cl)c1=O	31	-3	-1
CC(C)NC(=O)N(C)C[C@H]1Oc2ncc(C#Cc3ccncc3)cc2C(=O)N([C@@H](C)CO)C[C@@H]1C	x	x	1
Cc1ccc(-c2csc(NC(=O)c3ccc(Br)cc3)c2C(=O)O)cc1	30	0	6
O=C(CNC(=O)/C=C/c1ccccc1)N=Nc1c(O)n(Cc2ccccc2)c2ccccc12	56*	9	0
S=C(NCCCN1CCOCC1)Nc1ccc(Nc2ccccc2)cc1	13	-3	5
Cc1ccccc1Nc1ccc([N+](=O)[O-])cn1	4	-27	0
CC(=O)c1ccc(NC(=O)C2CCCN2S(=O)(=O)c2ccc(F)cc2)cc1 (configuration not stated)	-16	5	1
CC1=C(SCc2ccccc2)C(=O)c2ccccc2C1=O	x	-9	0
COc1cc(O)ccc1C(=O)CCc1ccc(O)cc1	18	-3	17*
C[C@H]1CN([C@@H](C)CO)C(=O)c2cccc(NS(=O)(=O)c3ccc(Cl)cc3)c2O[C@@H]1CN(C)C(=O)Nc1ccccc1	x	x	0
O=C(NCCCCNC(=O)c1c(F)c(F)c(F)c(F)c1F)c1c(F)c(F)c(F)c(F)c1F	10	-4	x
Cc1ccc(CSCc2nc3ccccc3[nH]2)cc1	12	11	2
COC(=O)CCC(=O)NC1CC(C)(C)Cc2c1cnn2-c1ccc(F)cc1 (configuration not stated)	0	0	2
O=c1c2c(-c3ccc([N+](=O)[O-])cc3)ccnc2[nH]n1-c1ccccc1	58*	7	0
CCN1CCCC1CNC(=O)c1cc(N)ccc1OC (configuration not stated)	x	2	0
SMILES	VHR inh abs	PrPC surface inh	TcdB inh
O=C(Nc1sc2c(c1C(=O)O)CCCC2)c1ccc(Cl)cc1	-4	-4	12*
O=C(CSc1ccccc1)NCCc1ccccc1	1	-1	1
Cc1ccc(CNC(=O)c2cn(C)c3ccc(S(=O)(=O)N4CCOCC4)cc3c2=O)cc1	52*	-5	0
O=C(CCc1c[nH]c2ccccc12)NCC1COc2ccccc2O1 (configuration not stated)	4	5	1
CN1c2ccc(Br)cc2[C@@H]2[C@@H](CCN2S(=O)(=O)c2cccc(F)c2)[C@@H]1CO	x	x	-1
COc1cccc(C(=O)C2CCCN(C(=O)c3ccccc3Cl)C2)c1 (configuration not stated)	35	-3	3
CCOC(=O)c1nnn(-c2nonc2N)c1-c1ccccc1Cl	12	2	16*
CCNC(=O)Nc1ccc2c(c1)C(=O)N(C)[C@@H]1CC[C@H](CC(=O)NCc3ccc(F)cc3)O[C@H]1CO2	x	x	1
COC(=O)Nc1ccc2c(c1)Nc1ccccc1CC2	0	-5	1
CC(C)(C)C(=O)Nc1ccc(Sc2ccc([N+](=O)[O-])cc2)cc1	-6	0	0
Cc1cccc(C)c1OCc1cc(C(=O)N(C)Cc2nc3ccccc3[nH]2)no1	14	23	0
COc1ccc2c3c([nH]c2c1)[C@@H](CO)N(Cc1cccc(F)c1)CC31CCN(C(C)=O)CC1	x	x	2
